# Data as given in PubChem BioAssay AID2391 (Southern Research Specialized Biocontainment Screening …, 2010).
# In all, about 310,000 compounds went through this assay and about 410 (0.13%) were called active. About 2% were inconclusive and are not listed. Only a sample is shown. Results with a measured potency or affinity are listed apart. A number with no mark means an inactive call. How the calls were made is not given here.
# Assay: inhibition of RSV-induced cytopathic effect – HEp-2 cells, primary 10 µM value included (AID 2391)
# Settings: at 10 µM, active compounds read high
row,SMILES,CPE inhibition [%]
1,Cc1ccc(N2CC(O)Cn3c2nc2c3c(=O)n(C)c(=O)n2C)cc1 (configuration not stated),0.84
2,Cc1csc(NC(=O)CSc2nnc(C)c(=O)n2N)n1,-0.18
3,NNC(=O)c1[nH]c(-c2ccccc2)cc1-c1ccccc1,0.95
4,O=C1c2ccccc2C(Nc2ccccc2)N1Cc1ccc2c(c1)OCO2 (configuration not stated),8.65
5,O=C1c2ccccc2C(Nc2ccc3c(c2)OCO3)N1Cc1ccc2c(c1)OCO2 (configuration not stated),13.8
6,C/C=C/C(=O)Nc1nnc(-c2ccccc2C)s1,0.32
7,CCOc1cccc(C(=O)Nc2ccccc2C(=O)N2CCN(C)CC2)c1,-0.42
8,CC(CC(=O)Nc1nccs1)c1ccccc1 (configuration not stated),-0.09
9,COc1cc2c(cc1OC)CN(C(=O)c1cccc(S(=O)(=O)N(C)C)c1)CC2,1.79
10,O=C(c1cccc(S(=O)(=O)N2CCc3ccccc32)c1)N1CCc2ccccc2C1,7.22
11,O=C(C1CC(=O)N(c2ccc(F)cc2)C1)N1CCOCC1 (configuration not stated),3.24
12,Cn1c(O)c(/C=C2\C=Nc3ccccc32)sc1=Nc1ccc(C(=O)O)cc1,1.42
13,C/C(=N\NC(=O)c1ccc(NS(=O)(=O)c2cccs2)cc1)c1ccccc1,-0.3
14,C/C(=N\NC(=O)c1ccc(NS(=O)(=O)c2cccs2)cc1)c1ccncc1,3.91
15,CC(C)=CCCC(C)CN1CCC(n2nccc2NC(=O)c2ccc3c(c2)OCO3)CC1 (configuration not stated),-0.22
16,N#Cc1ccccc1Cn1c(=O)n(Cc2ccc(C(=O)NCc3ccco3)cc2)c(=O)c2sccc21,2.1
17,O=C(CCCn1c(=O)c2sccc2n(Cc2ccc(F)cc2)c1=O)NCc1ccco1,-0.44
18,O=C(NCc1ccco1)c1ccc2c(=O)n(-c3ccccc3)c(=O)n(Cc3cccc(F)c3)c2c1,0.67
19,COCCCNC(=O)c1ccc(Cn2c(=O)c3ccccc3n(Cc3ccccc3C)c2=O)cc1,1.4
20,COCCCNC(=O)c1ccc(Cn2c(=O)c3ccccc3n(Cc3cc(C)ccc3C)c2=O)cc1,1.91
21,N#Cc1ccccc1Cn1c(=O)n(Cc2ccc(C(=O)NCc3ccco3)cc2)c(=O)c2ccccc21,2.54
22,O=C(NCc1ccco1)c1ccc(Cn2c(=O)c3ccccc3n(Cc3cccc(F)c3)c2=O)cc1,4.05
23,O=C(NCc1ccco1)c1ccc(Cn2c(=O)c3ccccc3n(Cc3cccc(Cl)c3)c2=O)cc1,18.6

row,SMILES,CPE inhibition [%]
1,CCN1CCCC1CNC(=O)Cn1ncc2c(=O)oc3ccc(C)cc3c21 (configuration not stated),2.08
2,Cc1ccccc1/C=N\NC(=O)c1ccc(Cn2cccn2)o1,1.85
3,O=c1nc2ccccc2c2n1CC(CN1CCN(c3ccc(F)cc3)CC1)N2 (configuration not stated),-0.72
4,CCCOc1ccccc1C1NC(=O)NC(C)=C1C(=O)OCCOCC (configuration not stated),-0.41
5,CCC(C)c1ccccc1NC(=S)Nc1cccnc1 (configuration not stated),3.94
6,Cc1ccc(N2C(=O)N(C(C)C)C(C)(C)CC2(C)O)cc1 (configuration not stated),2.14
7,O=C(c1cccc(Cl)c1)C1CCCN(C(=O)c2ccoc2)C1 (configuration not stated),-0.58
8,O=c1cc(-c2ccc(O)cc2)oc2c(C3O[C@H](CO)[C@@H](O)[C@H](O)[C@H]3O)c(O)cc(O)c12 (some centres not stated),-1.94
9,O=c1cc(-c2ccc(O)c(O)c2)oc2cc(O)c(C3OC(CO)C(O)C(O)C3O)c(O)c12 (configuration not stated),0.47
10,COc1ccc(OC)c(NC2c3ncccc3C(=O)N2Cc2ccco2)c1 (configuration not stated),6.51
11,COc1cc(NC2c3ncccc3C(=O)N2Cc2ccco2)cc(OC)c1 (configuration not stated),9.47
12,O=C1c2cccnc2C(Nc2ccccc2Br)N1Cc1ccco1 (configuration not stated),4.55
13,O=C1c2cccnc2C(Nc2cccc(F)c2)N1Cc1ccco1 (configuration not stated),12
14,CCCOc1ccc(CN(C(=O)c2cccc(OC)c2)C2CCS(=O)(=O)C2)cc1 (configuration not stated),0.38
15,CC(O)CNc1nc2ccccc2n1CC(=O)NCC(F)(F)F (configuration not stated),0.4
16,O=C(Oc1ccc(C(=S)N2CCOCC2)cc1)c1ccc([N+](=O)[O-])cc1[N+](=O)[O-],1.71
17,O=C(COc1ccc(F)cc1Cl)Nc1ccc(S(=O)(=O)Nc2nccs2)cc1,-1.6
18,CC(C)(C)c1cc(CNC2CS(=O)(=O)C[C@@H]2O)cc(C(C)(C)C)c1O (some centres not stated),0.68
19,COC(=O)c1cccc(Nc2nc3ccccc3nc2C)c1,7.1
20,Cc1cc(Nc2cccc(Cl)c2)c2ccccc2n1,11
21,CCOc1ccc(-c2c(C(=O)N/N=C/C3CC=CCC3)nnn2-c2nonc2N)cc1 (configuration not stated),0.26
22,CC1=NOC2(C1)N(C)c1ccccc1C2(C)C (configuration not stated),-0.95
23,CN1c2ccccc2C(C)(C)C12CC(CCl)=NO2 (configuration not stated),0.62

row,SMILES,CPE inhibition [%]
1,CCN(CC)S(=O)(=O)c1ccc(C2=NOC3(C2)N(C)c2ccccc2C3(C)C)cc1 (configuration not stated),49.6
2,CN1c2ccccc2C(C)(C)C12CC(c1ccc(Cl)c(S(=O)(=O)N3CCCC3)c1)=NO2 (configuration not stated),3.21
3,COC(=O)COc1ccc(S(=O)(=O)NCc2ccc3c(c2)OCO3)cc1C,1.14
4,CCCC[C@@H]1CNCCN1CCc1cccc2ccccc12,-0.31
5,Cc1cccc(NS(=O)(=O)c2ccc(C(=O)NCC3CCCO3)cc2)c1C (configuration not stated),2.28
6,CN(C)c1nc(C(N)=O)nc(N2CCOCC2)n1,0.62
7,Cc1cc(C)n(CCCNC(=O)CN(C)S(=O)(=O)c2ccc(Cl)cc2)n1,-0.89
8,Cc1oc(-c2ccccc2Cl)nc1CSCC(=O)O,2.04
9,Cc1ccc(-c2nc(CSCC(=O)N3CCCC3)c(C)o2)cc1,20.2
10,CC(=O)c1cccc(Nc2nc(=O)c3cccnc3s2)c1,-1.05
11,CC(=O)c1ccc(Nc2nc(=O)c3cccnc3s2)cc1,-0.53
12,Cc1ccc(Nc2nc(=O)c3cccnc3s2)cc1,4.1
13,O=c1nc(Nc2ccc(OCc3ccccc3)cc2)sc2ncccc12,43.1
14,O=C(O)CSc1nnc(COc2ccc(Br)cc2)n1-c1ccccc1,1.47
15,COC(=O)c1sccc1S(=O)(=O)N1CCCC(N(C)CCc2ccccn2)C1 (configuration not stated),-0.75
16,O=C1c2ccccc2C(=O)N1CCCCN(C(=O)c1cc([N+](=O)[O-])cc([N+](=O)[O-])c1)c1ccc(Cl)cc1,46.5
17,O=C(c1cc2ccccc2oc1=O)N(c1ccc(Cl)cc1)C1C=CS(=O)(=O)C1 (configuration not stated),1.15
18,Cc1ccc(N(CCCCN2C(=O)c3ccccc3C2=O)C(=O)c2ccc(Cl)s2)cc1,44.1
19,O=C1c2ccccc2C(=O)N1CCCCN(C(=O)c1cccc([N+](=O)[O-])c1)c1ccc(Cl)cc1,60.5
20,O=C1c2ccccc2C(=O)N1CCCCN(C(=O)c1ccc(Cl)s1)c1ccc(Cl)cc1,42.2
21,CCN(C(=O)c1cc2ccccc2oc1=O)c1ccccc1,0.2
22,CN(Cc1ccccc1)C(=O)N[C@@H](Cc1ccccc1)C(=O)O,0.64
23,COc1cccc(CCc2nnc(CCC(=O)NC(C)c3c(C)nn(C)c3C)o2)c1 (configuration not stated),0.66

row,SMILES,CPE inhibition [%]
1,COc1ccc(OC)c(CN2CCN(C(=O)c3ccc(F)cc3)CC2)c1,2.45
2,CC(C)Cc1nnc(NC(=O)CCC(=O)Nc2ccccc2F)s1,1.44
3,Nc1ccc(-c2nc3ccc(N)cc3s2)cc1,-1.51
4,Nc1ccc(-c2nc3ccc(C(=O)O)cc3s2)cc1,-1.01
5,CCc1n(CC(O)COCC2CC=CCC2)c2ccccc2[n+]1C (configuration not stated),0.73
6,O=C(NCc1ccc(F)cc1Cl)C1CCN(S(=O)(=O)N2CCCCC2)CC1,4.02
7,Cc1ccc(S(=O)(=O)N(C)C)cc1NC(=O)COC(=O)CCC1CCCCC1,-0.99
8,Cc1ccc(C)c(NC(=O)CN(C)C(=O)c2ccc(-c3cccc(C(F)(F)F)c3)o2)c1,0
9,Cc1cccc2nc(COc3ccc4ccccc4c3Br)cn12,8.72
10,Clc1ccc(OCc2cn3ccccc3n2)c2ncccc12,4.9
11,CCn1c(CNS(=O)(=O)c2ccc(Br)cc2)n[nH]c1=S,0.55
12,Cc1[nH]c2ccccc2c1/C=N/NC(=O)c1cccc([N+](=O)[O-])c1,1.07
13,Cc1[nH]c2ccccc2c1/C=N/Nc1ccc([N+](=O)[O-])cc1S(=O)(=O)Nc1ccc(Cl)cc1,1.27
14,C=CCc1cc(Cl)ccc1OCCCNC(C)CC (configuration not stated),0.05
15,CSc1ccc(/C=C(/NC(=O)c2ccc(C)cc2)C(=O)Nc2cccc(C)c2)cc1,2.91
16,COc1ccc(OCc2cccc(C(=O)O)c2)cc1,0.64
17,O=C(O)c1cccc(COc2ccccc2Cl)c1,1.88
18,COc1cc(CO)ccc1Oc1nc2ccccc2n2cnnc12,2.05
19,O=C1c2cccnc2C(Nc2ccc(Cl)cc2)N1Cc1cccs1 (configuration not stated),46.8
20,O=C1c2cccnc2C(Nc2ccc(F)c(Cl)c2)N1Cc1cccs1 (configuration not stated),18
21,Cc1ccc(NC2c3ncccc3C(=O)N2Cc2cccs2)cc1 (configuration not stated),8.2
22,Cc1ccc(NC2c3ncccc3C(=O)N2Cc2cccs2)cc1C (configuration not stated),13.8
23,CCOC(=O)CNC(=O)c1ccc2[nH]c3ccccc3c2c1,2.11
